Compound activity (PubChem)
BJeLR viability: BJeLR cell viability loss | AID 1554 | 300,000 compounds, 0.17% hits | inhibition, % (test concentration not listed) | BJeLR (HRASV12) viability, CellTiter-Glo ATP luminescence, 48 h; in the data active = inhibition above about 50%
PrPC TRFRET: reduces human prion protein on the cell surface; P04156; cell surface PrPC, TR-FRET read-out; inhibition, % at 13.8 µM; 370,000 compounds, 0.43% hits; AID 720596; in the data active = inhibition above about 24%
Sa ugtP lethal: kills S. aureus RN4220 lacking UgtP | S. aureus RN4220 ugtP deletion, OD600 growth, 16 h | growth inhibition, % (concentration not given with the values) | 330,000 compounds, 0.54% hits | AID 1259309; in the data active = growth inhibition above about 68%
SARS 3CLpro inh: SARS-CoV 3CLpro protease inhibition. P0C6X7. recombinant SARS-CoV 3CLpro, quenched FRET peptide cleavage. inhibition, % at 6 µM. 290,000 compounds, 0.14% hits. AID 1706; in the data active = inhibition above about 12%
Sa RN4220 lethal: S. aureus RN4220 growth inhibition. OD600, 16 h. inhibition, % (concentration not given with the values). 330,000 compounds, 0.33% hits; in the data active = inhibition above about 85%
DUSP3 inh: DUSP3 (human) phosphatase inhibition. P51452. recombinant VHR phosphatase, pNPP absorbance. 290,000 compounds, 0.52% hits. inhibition, % at 13.3 µM; in the data active = inhibition above about 50%
PrPC TRFRET cf: cell surface PrPC inhibition, TR-FRET confirmation | cell surface PrPC level | 1,500 compounds, 65% hits | inhibition, % at 13.8 µM | shares compounds with PrPC TRFRET; in the data active = inhibition above about 25%
LD9 cytotox: counter-screen for PrPc inhibitors: cytotoxicity in LD9 cells. luminescence viability. AID 743201. shares compounds with PrPC TRFRET. 1,500 compounds, 29% hits. inhibition, % at 13.8 µM; in the data active = inhibition above about 9.5%
Of the large screens only hits and unclear results are named; the others gave an inactive call (follow-up assays come after a bar, where shown); ! = not active in a repeat. Hits are enriched below; roughly 1.4% of the tested compounds scored in any of these assays.

COc1cc(C=CC(=O)O)ccc1S(=O)(=O)N1CCCc2ccccc21	none (no result: BJeLR viability, PrPC TRFRET, SARS 3CLpro inh, DUSP3 inh)
COC(=O)C1=C(c2cccc(C#N)c2)CC2CCC1N2C(=O)NCCOc1ccc(OC)cc1 (centres undefined)	none (no result: BJeLR viability, PrPC TRFRET, SARS 3CLpro inh, DUSP3 inh)
COC(=O)[C@]12C[C@H](CC(=O)N3CCCC3)C(=O)N(CCC3=CCCCC3)C1=C[C@H](C(C)C)O[C@@H]2C1CC1	PrPC TRFRET 28 (no result: BJeLR viability, Sa ugtP lethal, SARS 3CLpro inh, Sa RN4220 lethal, DUSP3 inh) | PrPC TRFRET cf 31 | LD9 cytotox inactive
CC(C)(C)C1COC(=O)C(Cc2ccc(F)cc2)CCC=CCC(CC(=O)NC(CO)Cc2ccccc2)C(=O)N1 (centres undefined)	none (no result: BJeLR viability, PrPC TRFRET, SARS 3CLpro inh, DUSP3 inh)
Cc1ccc(C(=O)NNC(=O)CCCN2C(=O)C(=Cc3ccccc3Cl)SC2=S)cc1	none (no result: BJeLR viability, PrPC TRFRET, SARS 3CLpro inh, DUSP3 inh)
CN(C)c1ccc(C(=O)Nc2nnc(-c3ccc(Cl)cc3)o2)cc1	none
COc1ccc(Br)cc1CNC(=O)c1ccc2c(c1)N(C)CCS2	PrPC TRFRET 37 | PrPC TRFRET cf 51 | LD9 cytotox inactive
Oc1ccc(-c2cnc3c(Nc4cccc(OC(F)(F)C(F)F)c4)nccn23)cc1	PrPC TRFRET 25 (no result: BJeLR viability, Sa ugtP lethal, SARS 3CLpro inh, Sa RN4220 lethal, DUSP3 inh) | PrPC TRFRET cf 25 | LD9 cytotox inactive
COc1cc(C2Nc3ccccc3C(=O)N2c2ccccc2)c(Br)cc1OCC(=O)O (centres undefined)	PrPC TRFRET 26 | PrPC TRFRET cf inactive | LD9 cytotox inactive
CCOC(=O)c1c(C)n(CC)c2c1cc(O)c1ccccc12	PrPC TRFRET 25 | PrPC TRFRET cf inactive | LD9 cytotox inactive
CCOC(=O)c1cnn(-c2ncnc3sc4c(c23)CCC4)c1N	none
C#CCn1c(=NC(=O)c2ccc(Br)s2)sc2cccc(OC)c21	PrPC TRFRET 30 | PrPC TRFRET cf 81 | LD9 cytotox inactive
COC(=O)/C=C/S(=O)(=O)c1ccc(NC(C)=O)cc1	PrPC TRFRET 77 | PrPC TRFRET cf inactive | LD9 cytotox 94
Cc1nc2c(Br)cc(Br)cc2cc1O	PrPC TRFRET 103 | PrPC TRFRET cf 108 | LD9 cytotox inactive
O=C(NC1CC1)C1CCCN(C(=O)Nc2ccc(F)cc2)C1 (centres undefined)	PrPC TRFRET 31 | PrPC TRFRET cf inactive | LD9 cytotox inactive
CCc1c(C(=O)O)[nH]c2ccc(Br)cc12	PrPC TRFRET 76 | PrPC TRFRET cf 88 | LD9 cytotox inactive
CC1CCc2cc(F)cc3c(O)c(C(=O)NCC4CCCO4)c(=O)n1c23 (centres undefined)	PrPC TRFRET 31 | PrPC TRFRET cf 40 | LD9 cytotox inactive
CC(C)(C)NS(=O)(=O)c1ccc(CCC(=O)Nc2ccc3c(c2)OCO3)cc1	none
CCCCNC(=O)CSc1nc(Cc2ccccc2)nc2ccccc12	PrPC TRFRET 28 | PrPC TRFRET cf 38 | LD9 cytotox inactive
COc1ccc(C=C2C(=O)N=C3SCCN23)cc1	none (no result: BJeLR viability, PrPC TRFRET, SARS 3CLpro inh, DUSP3 inh)
Cc1cc(C2=CC(=O)CC(c3ccc4c(c3)OCO4)C2)ccc1F (centres undefined)	none (no result: BJeLR viability, PrPC TRFRET, SARS 3CLpro inh, DUSP3 inh)
C=CCn1c(=NC(=O)c2cccs2)sc2cccc(OC)c21	none
O=C(NC(Nc1nc2ccc([N+](=O)[O-])cc2s1)(C(F)(F)F)C(F)(F)F)c1ccccc1Cl	BJeLR viability 60, PrPC TRFRET 67, Sa ugtP lethal 99, Sa RN4220 lethal 100 | PrPC TRFRET cf 66 | LD9 cytotox 63
CC(C)(C)n1c(O)c(C=Nc2ccc3c(c2)CCC3)c(=O)[nH]c1=O	PrPC TRFRET 29 | PrPC TRFRET cf inactive | LD9 cytotox inactive
Cc1ccc(-c2ccc(C=N/N=C3/NC(=O)C(CC(=O)O)S3)o2)c([N+](=O)[O-])c1 (centres undefined)	none (no result: BJeLR viability, PrPC TRFRET, SARS 3CLpro inh, DUSP3 inh)
CCCCNc1c(-c2ccc(OC)c(SC3CCCCC3)c2)nc2ccc(C)cn12	PrPC TRFRET 38! (no result: BJeLR viability, SARS 3CLpro inh, DUSP3 inh) | PrPC TRFRET cf 50 | LD9 cytotox 53
CNc1c2cccc(C)c2nc2c(C(=O)NCCN(C)C)cccc12	PrPC TRFRET 29 (no result: BJeLR viability, Sa ugtP lethal, SARS 3CLpro inh, Sa RN4220 lethal, DUSP3 inh) | PrPC TRFRET cf 62 | LD9 cytotox 59
O=C(c1ccccc1)c1c[nH]c(C(=O)NNc2ccccc2)c1	PrPC TRFRET 27 | PrPC TRFRET cf inactive | LD9 cytotox inactive
O=C1CC(c2ccc(O)cc2)Oc2cc(OC3OC(CO)C(O)C(O)C3O)cc(OC3OC(CO)C(O)C(O)C3O)c21 (centres undefined)	none (no result: BJeLR viability, PrPC TRFRET, SARS 3CLpro inh, DUSP3 inh)
CC1CN(C(C)CO)C(=O)c2cccc(NS(=O)(=O)c3ccc(F)cc3)c2OC1CN(C)C(=O)Nc1ccc2c(c1)OCO2 (centres undefined)	none (no result: BJeLR viability, PrPC TRFRET, SARS 3CLpro inh, DUSP3 inh)
Cc1ccc(-c2nc3cccnc3s2)cc1NS(=O)(=O)c1ccc2c(c1)CCCC2	none
NCCCCC1CNC(=S)N1CCCCC1CCCCC1 (centres undefined)	none (no result: BJeLR viability, PrPC TRFRET, SARS 3CLpro inh, DUSP3 inh)
Nc1ccc2cc3[nH]c4cc(N)ccc4c3nc2c1	PrPC TRFRET 27 (no result: BJeLR viability, Sa ugtP lethal, SARS 3CLpro inh, Sa RN4220 lethal, DUSP3 inh) | PrPC TRFRET cf inactive | LD9 cytotox 31
CC[C@H](C)[C@@H]1NC(=O)CNC(=O)c2csc(n2)[C@H](C(C)(C)O)OC(=O)C(C)(C)[C@H](CCCC(C)(Cl)Cl)OC(=O)c2csc1n2	PrPC TRFRET 34 (no result: BJeLR viability, Sa ugtP lethal, SARS 3CLpro inh, Sa RN4220 lethal, DUSP3 inh) | PrPC TRFRET cf 26 | LD9 cytotox inactive
Cc1ccc(S(=O)(=O)N2[C@@H](c3ccc(C(C)(C)C)cc3)C(C(=O)O)=CC[C@H]2c2cccc(Cl)c2)cc1	none (no result: BJeLR viability, SARS 3CLpro inh, DUSP3 inh)
CCOC(=O)C(CC)Sc1cc(C)nc2ccc(OC)cc12 (centres undefined)	PrPC TRFRET 32 | PrPC TRFRET cf 60 | LD9 cytotox inactive
CCOC(=O)NC(=O)CSc1cc(C)c2cc(C)cc(C)c2n1	PrPC TRFRET 42 | PrPC TRFRET cf 58 | LD9 cytotox inactive
Cc1nonc1NC(=O)CSc1nc(CCC2CCCC2)nc2ccccc12	none
Cc1cccc(OCCCC(=O)Nc2nc3ccccc3[nH]2)c1	PrPC TRFRET 29 | PrPC TRFRET cf 25 | LD9 cytotox inactive
N#CCc1ccc(NC(=O)Nc2cccc(Cl)c2)cc1	PrPC TRFRET 31 (no result: Sa ugtP lethal, Sa RN4220 lethal) | PrPC TRFRET cf 33 | LD9 cytotox inactive
Cc1nc2nc(SCC(=O)NCCCN3CCCCCC3)nn2c(C)c1Cc1ccccc1	none
O=C(NCCc1ccccn1)c1ccc(OC2CCN(CCc3ccccc3)CC2)cc1	PrPC TRFRET 45 | PrPC TRFRET cf inactive | LD9 cytotox inactive
Cc1ccc([C@H]2C(C(=O)O)=CC[C@@H](c3ccc(Cl)cc3)N2S(=O)(=O)c2ccc(C)cc2)cc1	none (no result: BJeLR viability, SARS 3CLpro inh, DUSP3 inh)
CC(C)NC(=O)Nc1ccc2c(c1)C(=O)N(C(C)CO)CC(C)C(CN(C)S(=O)(=O)c1ccc(F)cc1)O2 (centres undefined)	none (no result: BJeLR viability, PrPC TRFRET, SARS 3CLpro inh, DUSP3 inh)
